The whole screen tested about 5,500 compounds, of which about 2,000 (36%) were called active. Roughly 18% stayed inconclusive and do not appear here. Cut-off read from the data, not from the text of the source: active = normalized growth mostly below about 0.91 (no sharp cut-off); inconclusive = no clear call, values can overlap the other calls; inactive = mostly above about 0.92. The list shows a part of the results.
Experiment: chemical genetic growth profiling, strain panel (AID 1159580);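 note: tested at 20 µM; growth read once vehicle control cultures reached saturation at 30 °C; 1 = growth at the plate median or of vehicle wells; lower values mean less growth of the strain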
Settings: growth OD

Measured: normalized growth

O=C(/C=C/c1ccccc1)c1ccc(O)cc1
active: S. cerevisiae deletion strains, locus YJR075W, strain HOC1, stronger effect = lower value 0.681 | S. cerevisiae deletion strains, locus YKL009W, strain mrt4, stronger effect = lower value 0.829 | S. cerevisiae deletion strains, locus YKL068W, stronger effect = lower value 0.912 | S. cerevisiae deletion strains, locus YKL085W, strain MDH1 (second series), stronger effect = lower value 0.923 | S. cerevisiae deletion strains, locus YKL085W, strain MDH1, stronger effect = lower value 0.923 | S. cerevisiae deletion strains, locus YKL160W, strain elf1, stronger effect = lower value 0.144 | S. cerevisiae deletion strains, locus YKR001C, strain vps1, stronger effect = lower value 0.299 | S. cerevisiae deletion strains, locus YKR026C, strain gcn3, stronger effect = lower value 0.292 | S. cerevisiae deletion strains, locus YKR091W, strain srl3, stronger effect = lower value 0.509 | S. cerevisiae deletion strains, locus YLL001W, strain dnm1, stronger effect = lower value 0.366 | S. cerevisiae deletion strains, locus YLL026W, stronger effect = lower value 0.173 | S. cerevisiae deletion strains, locus YLL041C, strain sdh2, stronger effect = lower value 0.218 | S. cerevisiae deletion strains, locus YLR027C, strain aat2, stronger effect = lower value 0.0836 | S. cerevisiae deletion strains, locus YLR039C, strain RIC1, stronger effect = lower value 0.202 | S. cerevisiae deletion strains, locus YLR058C, strain SHM2, stronger effect = lower value 0.765 | S. cerevisiae deletion strains, locus YLR102C, strain apc9, stronger effect = lower value 0.922 | S. cerevisiae deletion strains, locus YLR221C, strain rsa3, stronger effect = lower value 0.0804 | S. cerevisiae deletion strains, locus YLR258W, strain gsy2, stronger effect = lower value 0.237 | S. cerevisiae deletion strains, locus YLR262C, strain YPT6 (second series), stronger effect = lower value 0.17 | S. cerevisiae deletion strains, locus YLR262C, strain YPT6, stronger effect = lower value 0.248 | S. cerevisiae deletion strains, locus YLR268W, strain sec22, stronger effect = lower value 0.723 | S. cerevisiae deletion strains, locus YLR320W, strain mms22, stronger effect = lower value 0.0946 | S. cerevisiae deletion strains, locus YLR330W, strain CHS5, stronger effect = lower value 0.59 | S. cerevisiae deletion strains, locus YLR342W, strain FKS1 (second series), stronger effect = lower value 0.569 | S. cerevisiae deletion strains, locus YLR342W, strain FKS1, stronger effect = lower value 0.193 | S. cerevisiae deletion strains, locus YLR357W, strain rsc2, stronger effect = lower value 0.46 | S. cerevisiae deletion strains, locus YLR370C, strain arc18, stronger effect = lower value 0.447 | S. cerevisiae deletion strains, locus YLR371W, strain rom2, stronger effect = lower value 0.714 | S. cerevisiae deletion strains, locus YLR384C, strain iki3, stronger effect = lower value 0.462 | S. cerevisiae deletion strains, locus YLR418C, strain cdc73, stronger effect = lower value 0.301 | S. cerevisiae deletion strains, locus YML016C, strain PPZ1, stronger effect = lower value 0.896 | S. cerevisiae deletion strains, locus YML032C, strain rad52, stronger effect = lower value 0.814 | S. cerevisiae deletion strains, locus YML120C, strain ndi1, stronger effect = lower value 0.0894 | S. cerevisiae deletion strains, locus YML124C, strain tub3, stronger effect = lower value 0.913 | S. cerevisiae deletion strains, locus YMR058W, strain fet3, stronger effect = lower value 0.0951 | S. cerevisiae deletion strains, locus YMR078C, strain ctf18, stronger effect = lower value 0.676 | S. cerevisiae deletion strains, locus YMR125W, strain sto1, stronger effect = lower value 0.101 | S. cerevisiae deletion strains, locus YMR129W, stronger effect = lower value 0.222 | S. cerevisiae deletion strains, locus YMR205C, strain PFK2, stronger effect = lower value 0.124 | S. cerevisiae deletion strains, locus YMR223W, strain ubp8, stronger effect = lower value 0.852 | S. cerevisiae deletion strains, locus YMR231W, strain pep5, stronger effect = lower value 0.512 | S. cerevisiae deletion strains, locus YMR263W, strain SAP30, stronger effect = lower value 0.798 | S. cerevisiae deletion strains, locus YMR307W, strain GAS1, stronger effect = lower value 0.401 | S. cerevisiae deletion strains, locus YNL067W, strain RPL9B, stronger effect = lower value 0.719 | S. cerevisiae deletion strains, locus YNL071W, strain lat1, stronger effect = lower value 0.0619 | S. cerevisiae deletion strains, locus YNL128W, strain TEP1, stronger effect = lower value 0.734 | S. cerevisiae deletion strains, locus YNL153C, strain GIM3, stronger effect = lower value 0.492 | S. cerevisiae deletion strains, locus YNL209W, strain ssb2, stronger effect = lower value 0.593 | S. cerevisiae deletion strains, locus YNL233W, strain BNI4, stronger effect = lower value 0.621 | S. cerevisiae deletion strains, locus YNL248C, strain rpa49, stronger effect = lower value 0.0935 | S. cerevisiae deletion strains, locus YNL271C, strain bni1, stronger effect = lower value 0.878 | S. cerevisiae deletion strains, locus YNL298W, strain CLA4, stronger effect = lower value 0.824 | S. cerevisiae deletion strains, locus YNL307C, strain MCK1, stronger effect = lower value 0.162 | S. cerevisiae deletion strains, locus YNL322C, strain KRE1 (second series), stronger effect = lower value 0.231 | S. cerevisiae deletion strains, locus YNL322C, strain KRE1, stronger effect = lower value 0.77 | S. cerevisiae deletion strains, locus YNR049C, strain mso1, stronger effect = lower value 0.454 | S. cerevisiae deletion strains, locus YNR052C, strain pop2, stronger effect = lower value 0.866 | S. cerevisiae deletion strains, locus YOL006C, strain TOP1, stronger effect = lower value 0.347 | S. cerevisiae deletion strains, locus YOL147C, strain pex11, stronger effect = lower value 0.706 | S. cerevisiae deletion strains, locus YOR001W, strain rrp6, stronger effect = lower value 0.189 | S. cerevisiae deletion strains, locus YOR061W, strain CKA2, stronger effect = lower value 0.877 | S. cerevisiae deletion strains, locus YOR069W, strain VPS5, stronger effect = lower value 0.827 | S. cerevisiae deletion strains, locus YOR070C, strain gyp1, stronger effect = lower value 0.26 | S. cerevisiae deletion strains, locus YOR080W, strain dia2, stronger effect = lower value 0.514 | S. cerevisiae deletion strains, locus YOR083W, strain WHI5, stronger effect = lower value 0.312 | S. cerevisiae deletion strains, locus YOR106W, strain vam3, stronger effect = lower value 0.241 | S. cerevisiae deletion strains, locus YOR136W, strain idh2, stronger effect = lower value 0.914 | S. cerevisiae deletion strains, locus YOR144C, strain elg1, stronger effect = lower value 0.88 | S. cerevisiae deletion strains, locus YOR184W, strain ser1, stronger effect = lower value 0.459 | S. cerevisiae deletion strains, locus YOR265W, strain rbl2, stronger effect = lower value 0.295 | S. cerevisiae deletion strains, locus YOR270C, strain vph1, stronger effect = lower value 0.143 | S. cerevisiae deletion strains, locus YOR290C, strain snf2, stronger effect = lower value 0.14 | S. cerevisiae deletion strains, locus YOR316C, strain cot1, stronger effect = lower value 0.917 | S. cerevisiae deletion strains, locus YPL051W, strain arl3, stronger effect = lower value 0.213 | S. cerevisiae deletion strains, locus YPL055C, strain LGE1, stronger effect = lower value 0.558 | S. cerevisiae deletion strains, locus YPL078C, strain atp4, stronger effect = lower value 0.209 | S. cerevisiae deletion strains, locus YPL106C, strain sse1, stronger effect = lower value 0.503 | S. cerevisiae deletion strains, locus YPL240C, strain hsp82, stronger effect = lower value 0.149 | S. cerevisiae deletion strains, locus YPL241C, strain CIN2, stronger effect = lower value 0.763 | S. cerevisiae deletion strains, locus YPR119W, strain clb2, stronger effect = lower value 0.905 | S. cerevisiae deletion strains, locus YPR141C, strain kar3, stronger effect = lower value 0.907 | S. cerevisiae deletion strains, locus YPR163C, strain tif3, stronger effect = lower value 0.369 | S. cerevisiae deletion strains, locus YPR167C, strain met16, stronger effect = lower value 0.898 | S. cerevisiae deletion strains, strain wtn01, stronger effect = lower value 0.78 | S. cerevisiae strains, strain wild type, stronger effect = lower value 0.518
inactive: S. cerevisiae deletion strains, locus YLR113W, strain HOG1, stronger effect = lower value 0.964 | S. cerevisiae deletion strains, locus YNL183C, strain NPR1, stronger effect = lower value 0.901 | S. cerevisiae deletion strains, locus YNL250W, strain rad50, stronger effect = lower value 0.924 | S. cerevisiae deletion strains, locus YOL012C, strain htz1 0.327 | S. cerevisiae deletion strains, locus YOR231W, strain MKK1, stronger effect = lower value 0.948 | S. cerevisiae deletion strains, locus YPL256C, strain CLN2, stronger effect = lower value 0.978
